From ChEMBL document CHEMBL3988442, “University of Dundee, Small-Polar-MMV Screening Library” (2021)

target: T1, Aspartate--tRNA(Asp/Asn) ligase (Mycobacterium tuberculosis (strain ATCC 25618 / H37Rv)) (UniProt P9WFW3); assay: Assay for Asp RNA synthetase-1 from Mycobacterium tuberculosis; format: functional; parameters: scale not given: in the data most compounds retested in dose-response had high values; details: 30 µM
T1 sequence (whole entry): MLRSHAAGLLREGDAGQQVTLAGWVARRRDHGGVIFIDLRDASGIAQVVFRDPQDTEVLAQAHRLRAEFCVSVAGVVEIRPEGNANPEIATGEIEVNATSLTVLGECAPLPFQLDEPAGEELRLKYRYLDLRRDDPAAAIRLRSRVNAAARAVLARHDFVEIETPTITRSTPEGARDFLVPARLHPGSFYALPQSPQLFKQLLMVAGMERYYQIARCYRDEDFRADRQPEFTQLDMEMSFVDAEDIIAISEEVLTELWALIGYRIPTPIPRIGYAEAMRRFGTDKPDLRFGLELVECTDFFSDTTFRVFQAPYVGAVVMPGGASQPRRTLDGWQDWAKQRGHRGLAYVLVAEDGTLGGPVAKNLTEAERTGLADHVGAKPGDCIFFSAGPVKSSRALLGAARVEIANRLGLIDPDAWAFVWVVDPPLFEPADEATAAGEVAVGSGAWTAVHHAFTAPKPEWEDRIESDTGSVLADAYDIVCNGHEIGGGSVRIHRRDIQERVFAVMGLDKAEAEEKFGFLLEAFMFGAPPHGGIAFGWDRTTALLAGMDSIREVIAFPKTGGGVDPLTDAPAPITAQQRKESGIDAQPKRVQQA

In order of rising Percent Effect:
1. CCn1nc(CC(C)C)cc1C(=O)N1CC[C@@H](O)C1  -5.25%
2. COc1cc(C(=O)N(CCC#N)Cc2ccccn2)cc(OC)c1C  -3.83%
3. CCCS(=O)(=O)N1CCC(NC(=O)c2cc(C)c(CC)s2)CC1  -2.13%
4. CN(C)CCn1c(=O)oc2ccc(NC(=O)C3CCCO3)cc21 (centres undefined)  -2.08%
5. CC(C)Nc1ncc(CN2C[C@@H](CN3CCC(O)CC3)[C@@H](CO)C2)cn1  -1.99%
6. COc1c(CNC2CCc3c(Cl)cccc32)c(C)nn1C (centres undefined)  -1.71%
7. CCc1nc(CCNC(=O)Nc2cc(C(N)=O)sc2C)cs1  -1.32%
8. NC(=O)C1CCN(Cc2cccc(NC(=O)c3ccsc3)c2)CC1  -1.25%
9. COc1c(C)cnc(CSc2nnc(C)s2)c1C  -1.18%
10. CCOC(=O)C1CCCN(c2ccc(-c3nc(C)no3)cn2)C1 (centres undefined)  -0.931%
11. CC(C)CN1CCCn2nc(CNC(=O)CCN)cc2C1  -0.839%
12. Cc1cnn(CCNCc2ccc(OCc3csc(C)n3)cc2)c1  -0.126%
13. Cc1cc(N2CCN(Cc3ccc(-c4cc[nH]n4)o3)CC2)cc(C)n1  0.126%
14. Cc1ccc(CNCc2nnc3n2CCCC3C(F)(F)F)o1 (centres undefined)  0.425%
15. O=C(CCNS(=O)(=O)c1ccc2c(c1)CCCC2)NCc1ccoc1  0.701%
16. O=C(c1ccc2c(c1)CCC2)N1C[C@@H](CN2CCOCC2)[C@@H](CO)C1  1.28%
17. COc1ncccc1C(=O)N1CCC(CNC(C)=O)CC1  1.83%
18. Cc1ccc(C#N)c(N2CCC(c3nccn3Cc3cscn3)CC2)n1  2.26%
19. Cc1ccc(CNCc2nnc3n2CCCC3C(F)(F)F)s1 (centres undefined)  4.24%
